# Results taken from PubChem BioAssay (NCI).
# Compounds without any hit were thinned out: in the full panel of roughly 83,000, 20% have a hit.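 96-well plates, one dose, 48 hours. Percent growth reported; active if below 10.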 Unmarked numbers belong to inactive results. Active and inactive are the calls of the source.
# Tests used:
# Assay in all cases: NCI-60 one-dose screen, 48 h (100 = growth as untreated, 0 = no growth, -100 = all killed)
# Conditions in all cases: 10 µM unless noted
# SK-MEL-2 melanoma = system: SK-MEL-2 melanoma
# EKVX NSCLC = system: EKVX NSCLC
# SN12C renal = system: SN12C renal
# UO-31 renal = system: UO-31 renal
# TK-10 renal = system: TK-10 renal
# ACHN renal = system: ACHN renal
# A498 renal = system: A498 renal
# CCRF-CEM leukemia = system: CCRF-CEM leukemia
# MOLT-4 leukemia = system: MOLT-4 leukemia
# SR leukemia = system: SR leukemia
# RPMI-8226 leukemia = system: RPMI-8226 leukemia
# OVCAR-8 ovarian = system: OVCAR-8 ovarian
# OVCAR-5 ovarian = system: OVCAR-5 ovarian
# OVCAR-4 ovarian = system: OVCAR-4 ovarian
# SK-OV-3 ovarian = system: SK-OV-3 ovarian
# IGROV1 ovarian = system: IGROV1 ovarian
# OVCAR-3 ovarian = system: OVCAR-3 ovarian
# HS 578T breast = system: HS 578T breast
# NCI/ADR-RES ovarian = system: NCI/ADR-RES ovarian
# T-47D breast = system: T-47D breast
Compound,growth (SK-MEL-2 melanoma),growth (EKVX NSCLC),growth (SN12C renal),growth (UO-31 renal),growth (TK-10 renal),growth (ACHN renal),growth (A498 renal),growth (CCRF-CEM leukemia),growth (MOLT-4 leukemia),growth (SR leukemia),growth (RPMI-8226 leukemia),growth (OVCAR-8 ovarian),growth (OVCAR-5 ovarian),growth (OVCAR-4 ovarian),growth (SK-OV-3 ovarian),growth (IGROV1 ovarian),growth (OVCAR-3 ovarian),growth (HS 578T breast),growth (NCI/ADR-RES ovarian),growth (T-47D breast)
CCOC(=O)c1sc(/N=C2\NC(=O)/C(=C/c3ccc(N4CCN(C)CC4)cc3)S2)nc1C,98%,96.7%,111%,84.6%,116%,108%,111%,91.7%,88.9%,101%,87.5%,110%,110%,103%,102%,99.5%,96.3%,107%,98.1%,95.5%
O=C1Nc2ccccc2C12C=C(c1ccccc1)Nc1c2c(-c2ccccc2)nn1-c1ccccc1 (stereo not given),80.1%,53.2%,76.5%,62.9%,87.8%,60.4%,75.6%,25.9%,16.4%,38%,40.8%,46.6%,73%,78%,87%,67.9%,70.3%,78.9%,66.2%,61.7%
C/C(=N\NC(=O)c1ccncc1)c1ccc(N)cc1,105%,101%,97.1%,89.5%,103%,109%,90.6%,92%,92.4%,85.8%,97.5%,101%,107%,94.4%,101%,97.4%,105%,96.8%,111%,83.8%
Nc1c(C(=O)Nc2ccccn2)sc2nc3c(cc12)C(=O)CCC3,32.9%,34.4%,43.6%,59.3%,64.2%,59.5%,2.05% (active),47.9%,69.7%,40.6%,38.5%,64.3%,46.9%,56.8%,40.3%,51.3%,3.09% (active),1.79% (active),21.9%,33.1%
Nc1c(C(=O)Nc2ccccc2Cl)sc2nc3c(cc12)CN(Cc1ccccc1)CC3,95.6%,93%,101%,99.7%,98.5%,104%,85.4%,91.7%,89.6%,87.1%,103%,118%,95.5%,113%,91.2%,87.5%,85.1%,108%,99.8%,87.8%
CC(C)(C)CC(C)(C)Cc1ccc(OCCOCC[N+](C)(C)Cc2ccccc2)cc1,28.4%,74.7%,8.79% (active),97.1%,49.4%,97.4%,63.8%,10%,7.43% (active),-27.8% (active),-53.4% (active),22.8%,74%,7.03% (active),46.9%,-16.7% (active),0.137% (active),26.3%,99.9%,0.793% (active)
Cc1c(C(=O)Nc2nc3ccccc3[nH]2)cnn1-c1ccccn1,105%,103%,114%,104%,98.3%,114%,96.4%,90.8%,77.5%,83.8%,95.6%,98.3%,108%,105%,104%,114%,112%,112%,106%,101%
COc1cc2c(Nc3ccc(NC(=O)Nc4ccc(Cl)c(C(F)(F)F)c4)c(Cl)c3)ncnc2cc1OCCCN1CCN(C)CC1,-37.9% (active),52.5%,18.6%,54.9%,20.5%,35%,39.7%,-15.4% (active),-43.7% (active),-40.5% (active),-39% (active),13%,31%,-9.14% (active),20.4%,-2.58% (active),11%,-8.65% (active),93.3%,22.2%
CCCCCCCCCCCCCC1=NCC[N+]1(CCO)Cc1ccccc1 (stereo not given),-61.7% (active),-79.5% (active),-84.3% (active),-86.1% (active),-85.4% (active),-98% (active),54.2%,-49.5% (active),-58.1% (active),-50.7% (active),-47.2% (active),-83% (active),-15% (active),-28.5% (active),48.8%,-72.6% (active),-86.9% (active),-36.5% (active),-60.1% (active),-72.8% (active)
Cc1cc(O)cc(O)c1N=NC1=NCCS1,98.3%,96.5%,109%,89.9%,135%,97.3%,-6.58% (active),101%,94.1%,97.1%,106%,101%,101%,102%,97.2%,104%,104%,116%,103%,92.5%
Cn1cc(-c2ccc3c(c2)ncn3-c2ccc(CC(=O)Nc3cc(C(C)(C)C)on3)cc2)cn1,23.4%,20.5%,13.1%,3.88% (active),-8.53% (active),6.24% (active),-47.1% (active),57.7%,27.4%,18.8%,76.8%,41.4%,22.8%,12.3%,7.18% (active),-27.7% (active),32.4%,-7.52% (active),38.7%,35.5%
CC1CCN(CCCCCOc2ccc3oc4cc(Cl)ccc4c(=O)c3c2)CC1,88%,83.8%,63.5%,67.7%,78%,83.1%,85.2%,65.5%,29.7%,16.5%,50.4%,73.6%,64.8%,75.2%,96.5%,51.8%,73.3%,84.8%,70.8%,64.6%
O=C(CCl)N1CCCc2ccccc21,110%,96.4%,93.8%,82.8%,102%,101%,94.5%,96.8%,93.5%,101%,102%,107%,99.2%,102%,119%,106%,94.9%,105%,96.8%,106%
CC1(C)CC[C@]2(c3nnc(-c4ccncc4)o3)CC[C@]3(C)C(=CC[C@@H]4[C@@]5(C)CCC(=O)C(C)(C)[C@@H]5CC[C@]43C)[C@@H]2C1,96%,76.3%,79.7%,77.5%,128%,88.7%,106%,75.5%,52%,63.7%,62.4%,81.1%,99.9%,89.2%,104%,93.2%,80.8%,98.6%,97.2%,65.9%
NS(=O)(=O)c1ccc(-n2ncc(NC(=O)Nc3ccc(S(=O)(=O)Nc4nccs4)cc3)c2-c2ccccc2)cc1,93.2%,100%,98.8%,97.5%,95.9%,96.5%,112%,97.7%,100%,103%,103%,102%,99%,101%,99.5%,105%,111%,102%,105%,94.2%
C#CCN(CCCOc1ccc(Cl)cc1Cl)CCCSC(=O)CCCCCN1/C(=C\C=C2/CCCC(/C=C/C3=[N+](CCCCCC(=O)[O-])c4ccccc4C3(C)C)=C2Cl)C(C)(C)c2ccccc21,-29% (active),61.6%,5.06% (active),94.9%,50.3%,102%,13%,-1.58% (active),-18.7% (active),-16.2% (active),-22.6% (active),8.18% (active),66.4%,57.1%,65%,-13.2% (active),1.44% (active),6.47% (active),106%,-21.4% (active)
